Shown are actives, neighbours in structure and some others; about 3% of the full set was active somewhere.
MITF TRPM1 HTS: activators of MITF-driven TRPM1 promoter reporter, primary screen, cell-based, SK-MEL-5, luciferase, single point; SK-MEL-5 TRPM1-promoter luciferase, 24 h; % of positive control, neutral wells = 0; activation, % at 12.5 µM; hit rate 0.75% among 300,000;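 active = mean activation of at least 80% with every replicate also reaching 80%; inconclusive = mean reaches 80% but some replicate falls short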;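 note: 0% = neutral control wells and 100% = parthenolide positive control wells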
esBAF inh: Bmi1 luciferase reporter increase in mESCs, primary screen, esBAF inhibitor project, mouse ES cells, Bmi1 luciferase knock-in, single point | 24 h; 100% = twice the neutral-well signal | reporter increase, % at 12.5 µM | hit rate 2% among 350,000; in the data active = activation above about 40%; inconclusive = no clear call, values can overlap the other calls;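 note: 0% = median of the plate's neutral control wells and 100% = double that signal; a rise in the Bmi1 reporter signal indicates esBAF inhibition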
Wnt act: Wnt/beta-catenin pathway activators, primary screen, cell-based, plate reader, single point. activation, % at 9.35 µM. AID 743398, 2014. hit rate 1.2% among 300,000. Wnt/beta-catenin reporter cell assay, activator; in the data active = activation above about 30%, passing the limit was not always enough; inconclusive = no clear call, values can overlap the other calls;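 note: 0% = neutral control wells and 100% = positive control wells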
C2C12 statin: suppressors of statin myotoxicity in C2C12 myotubes, primary screen, cell-based, single point, plate reader; C2C12 myotubes + simvastatin, ATP luminescence, 48 h; scaled: DMSO 0, geranylgeraniol control 100; rescue of ATP level, % at 7.49 µM; hit rate 0.78% among 330,000;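 active = mean ATP rescue above about 67%, or every replicate alone reaching that limit, limit read from the data, passing the limit was not always enough; inconclusive = no clear call, values can overlap the other calls; inactive = mean under the limit and some replicate under it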;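 note: myotubes were challenged with 10 µM simvastatin during compound exposure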
Numbers without * were called inactive; ? = inconclusive; . = no result given.

SMILES	MITF TRPM1 HTS	esBAF inh	Wnt act	C2C12 statin
CC(=O)c1ccc(NC(=O)CCc2nnc3ccc(N4CCCC4)nn23)cc1	43	57*	10	-18
O=C1NC(c2ccccn2)Nc2sc3c(c21)CCC3 (stereo unspecified)	?	66*	.	-14
COc1ccc(S(=O)(=O)N[C@H]2CC[C@@H](CCn3cc(-c4cccc(F)c4)nn3)O[C@H]2CO)cc1	.	11	.	2
COCCn1c(C)cc(/C=N/NC(=O)c2cc3ccccc3cc2O)c1C	13	47*	.	-5
O=C(c1ccc2oc(CCCc3ccccc3)nc2c1)N1CCCC1	64	71*	35*	-1
Nc1[nH]c(N=NC(=O)c2ccccc2O)c2ccccc12	17	.	71*	.
O=C(/C=C/c1ccco1)NC(=S)Nc1ccccn1	.	46*	42*	7
Nc1c(-c2ccccc2)cnn1-c1cccc(C(F)(F)F)c1	56	54*	.	-26
CCNC(=O)C[C@H]1CC[C@@H]2[C@@H](COc3ccc(NC(=O)c4ccccc4Cl)cc3C(=O)N2C)O1	.	1	.	6
CCCC#Cc1ccc2c(c1)O[C@@H](CN(C)Cc1cccnc1)[C@@H](C)CN([C@H](C)CO)S2(=O)=O	.	-1	.	11
CCCn1cnc2cc(NCc3ccccc3O)ccc21	30	57*	8	5
Cc1cccc(C)c1OCC(=O)Nc1cccc(C(=O)O)c1	-3	.	8	.
Cc1ccsc1C(=O)N/N=C/C=C/c1ccccc1[N+](=O)[O-]	44	45*	.	?
Cc1nc(NC(=O)CSc2ccc(-c3nc4ccccc4[nH]3)cn2)sc1C	8	.	.	.
C[C@H]1CN([C@@H](C)CO)C(=O)Cc2cc(NS(=O)(=O)c3ccccc3)ccc2O[C@@H]1CN(C)C(=O)Nc1ccc(F)cc1	.	-1	.	-1
O=C(Nc1ccccc1)N1CCC(c2ccccc2)C1 (stereo unspecified)	106*	21	.	-12
C[C@@H]1CN([C@H](C)CO)C(=O)Cc2cc(NC(=O)c3ccncc3)ccc2O[C@H]1CN(C)S(=O)(=O)c1ccc(F)cc1	.	1	.	-2
COc1ccc(-c2csc(-c3ccccc3)n2)c(OC)c1	86*	.	13	.
C#CCN(CC=C)C(=O)CCc1nnc(COc2ccccc2)o1	38	59*	-6	6
CC(C)Oc1ccc(C(=O)NC2=NCCS2)cc1	26	.	-1	.
O=C(c1ccncc1)N1C[C@H]2[C@@H](c3ccccc31)[C@H](CO)N2C(=O)c1ccncc1	.	3	.	-20
c1cncc(Nc2nc(-c3cccs3)cs2)c1	52	69*	16	-4
CC(C)(C)C(=O)Nc1ccc(C(=O)COC(=O)C2CC2)cc1	76	60*	1	-11
CCOc1ccc(C(=O)NC(Cc2ccccc2)C(=O)OC)cc1 (stereo unspecified)	50	74*	.	4
Clc1ccccc1NN=Cc1ccccn1	.	.	60*	.
SMILES	MITF TRPM1 HTS	esBAF inh	Wnt act	C2C12 statin
O=C(NCCN1CCCC1)[C@@H]1[C@@H](CO)[C@@H]2Cn3c(cccc3=O)[C@H]1N2C(=O)c1ccccc1	.	-1	.	-35
CC(C)(C)Nc1nc2cc([N+](=O)[O-])ccc2o1	13	9	1	-8
O=C(Nc1cccc(O)c1)c1noc2c1CCCCC2	-32	.	7	.
Cc1ccc(N2C(=O)c3ccccc3NC2(C(=O)O)c2ccccc2)cc1Cl (stereo unspecified)	34	60*	57*	-16
C=CCn1c(-c2csc(-c3ccccc3)n2)n[nH]c1=S	5	6	1	77*
Cn1c2ccccc2c(=O)c2ccc(Cl)cc21	.	31	5	-2
O=C(COc1cccnc1[N+](=O)[O-])Nc1cc(Cl)ccc1Cl	67	48*	-2	4
Cc1nc2ccc(NC(=O)CSc3ccccc3)cc2s1	98*	54*	50*	3
O=Cc1cn(-c2ccccc2)nc1-c1ccc2c(c1)OCCO2	72	50*	.	-32
O=c1oc2ccccc2nc1/C=C(\O)c1ccccc1	.	.	40*	.
COC(=O)c1sc(NC(=O)COc2ccccc2)nc1C	56	-1	.	6
C[C@H]1CN([C@@H](C)CO)C(=O)Cc2cc(NC(=O)Nc3ccc(F)cc3)ccc2O[C@H]1CN(C)S(=O)(=O)c1cccs1	.	4	.	-44
COc1ccc(NC(=O)Nc2nnc(-c3ccco3)s2)cc1	78	30	53*	6
CN1C(=O)c2cc(NC(=O)C3CCCCC3)ccc2OC[C@H]2O[C@H](CC(=O)NCc3ccccc3F)CC[C@H]21	.	11	.	-3
O=C(c1cc(F)c(F)cc1Cl)N1CCOCC1	.	-6	7	.
COc1ccc(NC(=O)N(C)C[C@H]2OCCCC[C@@H](C)Oc3ccc(NC(=O)Cc4ccccc4)cc3C(=O)N([C@@H](C)CO)C[C@H]2C)cc1	.	6	.	.
COc1cc(C=O)ccc1OCc1cccc(Br)c1	?	.	42*	.
O=C(c1ccc(COc2ccc(F)cc2)o1)n1cccn1	-3	0	1	4
Cc1ccc(O)c(NC(=O)c2cc(-c3ccccc3)on2)c1	60	76*	-5	44
COc1cc(NC(=O)c2ccc3c(c2)OCO3)ccc1NC(=O)C(C)C	.	52*	1	.
CCOc1ccc(N(CC(=O)Nc2ccc(OC)cc2)S(C)(=O)=O)cc1	.	33	-1	-8
COc1ccc(C(=O)Nc2sc3c(c2C#N)CCN(C(C)=O)C3)cc1	-16	-8	2	-17
CCn1cnc2c(Nc3cccc(Cl)c3)nc(C#N)nc21	112*	69*	46*	-48
CO[C@@H]1CN(C)C(=O)c2ccc(NC(=O)c3ccccn3)cc2OC[C@@H](C)N(CCC(F)(F)F)C[C@H]1C	.	5	.	-2
O=C(OCCOc1ccccc1)c1n[nH]c2ccccc12	106*	?	38*	-11
SMILES	MITF TRPM1 HTS	esBAF inh	Wnt act	C2C12 statin
CCOC(=O)CSC1=C(C#N)C(c2ccc3c(c2)OCO3)CC(=O)N1 (stereo unspecified)	-21	-3	-6	.
Cc1noc(C)c1NC(=O)Nc1cccc2c1O[C@@H](CN(C)C(=O)Nc1ccc(F)cc1)[C@@H](C)CN([C@@H](C)CO)C2=O	.	3	.	.
COc1ccccc1CNC(=O)Cn1cccc1C(=O)c1ccccc1C	26	43*	5	10
Cc1ccc(C(=O)/C=C/c2ccc3c(c2)OCCO3)c(O)c1	4	.	-1	.
C=CCn1cc(-c2ccc(Cl)cc2)cc(C#N)c1=O	9	-10	.	5
CC(C)NC(=O)NCC[C@H]1CC[C@H](NC(=O)CN(C)C)[C@H](CO)O1	.	-7	.	-2
Nc1nc2nc(-c3ccccc3)cc(C(F)(F)F)c2s1	-4	-7	-1	24

Screening data deposited in PubChem by Broad Institute.
